Compound activity as filed in PubChem.
PKA-R1A act: activators of PKA-R1A holoenzyme, primary screen, biochemical, fluorescence polarization, Cy5-IP20, bovine R1A, mouse PKAc; PKA-R1A dissociation; scaled: DMSO 0%, 113 µM cGMP 100%; AID 504707, 2011; activation, % at 11.4 µM; hit rate 0.083% among 340,000;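 active means percent activation above the mean of all tested compounds plus 3 SD, cut at about 19% in these data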;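 further: higher means more PKAc released from R1A so a rise in polarization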
MsrA inh: bovine MsrA enzyme inhibitors, primary screen, biochemical, absorbance, HTS. Methionine sulfoxide reductase A (Bos taurus). purified bovine MsrA, absorbance read-out. inhibition, % at 15.5 µM. hit rate 0.75% among 360,000;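 further: 0% = vehicle wells with enzyme and 100% = reference inhibitor wells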
MsrA act: bovine MsrA enzyme activators, primary screen, biochemical, absorbance, HTS; hit rate 0.3% among 360,000; purified bovine MsrA, absorbance read-out; AID 602163, 2012; activation, % at 10.6 µM; in the data active means activation above about 7.5%;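 further: 0% = vehicle and 100% = reference activator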
PKA-R2B act: activators of PKA-R2B holoenzyme, primary screen, biochemical, fluorescence polarization, Cy5-IP20, human | cAMP-dependent protein kinase catalytic subunit beta (Homo sapiens) + cAMP-dependent … | PKA-R2B holoenzyme dissociation; R2B truncated from residue 108, S112A mutant; 0% DMSO only, 100% 113 µM cGMP | activation, % at 11.4 µM | hit rate 0.079% among 340,000 | AID 504700, 2011;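 active means activation above a cutoff set at the mean over all compounds plus 3 SD, cut at about 18% in these data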;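 further: higher means more holoenzyme dissociation and a rise in polarization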
Target sequence (P31323 whole entry, looked up, other chains not shown, the tested form may be a part): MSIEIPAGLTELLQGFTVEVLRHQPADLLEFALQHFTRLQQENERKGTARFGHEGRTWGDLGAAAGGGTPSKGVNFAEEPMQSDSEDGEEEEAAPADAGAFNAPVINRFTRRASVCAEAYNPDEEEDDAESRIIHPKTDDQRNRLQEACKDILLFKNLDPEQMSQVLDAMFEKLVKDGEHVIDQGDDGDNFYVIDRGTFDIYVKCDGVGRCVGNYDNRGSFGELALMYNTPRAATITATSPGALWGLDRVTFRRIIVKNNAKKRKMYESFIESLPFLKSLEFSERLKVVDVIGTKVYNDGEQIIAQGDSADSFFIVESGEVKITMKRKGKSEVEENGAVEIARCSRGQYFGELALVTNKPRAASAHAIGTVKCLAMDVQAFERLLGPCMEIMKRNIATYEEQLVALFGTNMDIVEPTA
MsrA conf: bovine MsrA inhibitors, retest, confirmation, biochemical, absorbance, HTS; shares compounds with MsrA inh; purified bovine MsrA, absorbance read-out; inhibition, % at 15.5 µM; hit rate 41% among 2,300; AID 651822, 2012;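 further: coupled to thioredoxin reductase with NADPH and selenocystamine and DMSO as substrate; 0% = vehicle only and 100% = full effect of reference inhibitor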
* marks the source's active call; other numbers are inactive results; . = not tested or not shown. A selection: hits, their analogues and other compounds. The true share with any hit is near 1.1%. Unless noted, no stated cut-off is given here; in the data, active means inhibition above about 4.5%; inactive means the rest.

SMILES	PKA-R1A act	MsrA inh	MsrA act	PKA-R2B act	MsrA conf
Cc1cc2nc(N3C(=O)CNC3=S)sc2cc1C	0.0	7.7*	-5.5	-7.2	4.9*
CCN(CC)C1=CC(=[N+]2CCCC2)CC(C)(C)C1	-2.0	5.7*	-7.2	0.6	3.6
O=C(COC(=O)c1ccc([N+](=O)[O-])o1)NCc1ccc(F)cc1	1.5	1.1	2.6	-0.5	.
NC(=O)c1ncn([C@@H]2O[C@H](C(=O)N[C@H](Cc3ccccc3)C(=O)N3CCN(c4ccc(Cl)cn4)CC3)[C@@H](O)[C@H]2O)n1	.	1.3	.	.	.
CO[C@@H]1[C@H](O)CC[C@]2(O)CN(c3ccccc3)[C@](C)([C@H](O)CC=C(C)C)[C@@H]12	.	0.2	.	.	.
NS(=O)(=O)c1ccc(-c2ccc(/C=N/NC(=O)c3ccccc3O)o2)cc1	11.4	4.9*	-4.7	8.0	4.5
COc1ccc(/C=N/N=C2/NC(=O)C(CC(=O)O)S2)cc1OCc1ccccc1Cl (stereo unspecified)	-0.9	6.5*	-9.5	-7.5	6.4*
CC(=O)Nc1nc2cc(C(N)=O)ccc2s1	5.1	1.3	-2.7	-6.2	.
CN(C)c1ccc(/C=N/NC(=O)Cn2nnc3ccccc32)cc1	-6.8	5.1*	-5.5	-4.5	4.7*
CN(C)c1cccc(NC2=CC(=[N+]3CCOCC3)CC(C)(C)C2)c1	-3.3	4.8*	-5.6	-2.2	5.2*
Cc1cc(N2CCNC[C@H]2C)ccc1N1CCN(Cc2ccccc2)[C@@H](C)C1	.	1.5	.	.	.
COc1ccc(/C=N/NC(=O)Cn2nnc3ccccc32)cc1OC	-4.3	0.4	-1.0	0.1	.
CCCCN(CC)CCCNC(=O)CC1Oc2ccccc2NC1=O (stereo unspecified)	7.5	1.0	-2.3	3.4	.
CCCNC1=C(N(C(C)=O)c2cccc(F)c2)C(=O)c2ccccc2C1=O	-4.2	21.6*	-8.6	2.1	5.0*
COc1ccc(/C=C(\NC(=O)c2ccccc2)C(=O)N/N=C/c2ccncc2)cc1	-3.0	5.0*	-4.8	-12.5	6.0*
CCOc1ccc2nc(N3C(=O)CNC3=S)sc2c1	0.5	7.3*	-5.0	1.9	4.6*
Nc1[nH]c(C(=O)c2ccc(Br)cc2)c(-c2cccc3ccccc23)c1C(=O)NCCc1c[nH]c2ccccc12	.	0.6	.	.	.
Cc1cccc(NC(=S)N(CCN(C)C)Cc2cc3cc(C)cc(C)c3[nH]c2=O)c1	-2.0	0.4	-3.5	-9.0	.
O=C(N[C@H](C(=O)N1CCC[C@H]1C(=O)NC1CCCC1)c1ccccc1)C1CCCC1	.	0.7	.	.	.
CCn1c(Sc2nc(C)nc3scc(-c4cccs4)c23)n[nH]c1=O	-0.6	10.2*	-6.6	-10.2	10.0*
O=c1oc2c(-c3ccc([N+](=O)[O-])cc3)cc(O)cc2s1	3.2	7.5*	1.6	-13.6	0.0
CCc1ccc(S(=O)(=O)/N=C2\C=C(Nc3cccc(C(=O)O)c3)C(=O)c3ccccc32)cc1	-18.4	52.2*	0.8	-3.1	53.1*
O=C(CCc1c[nH]c2ccccc12)Nc1ccc(Nc2ccccc2)cc1	.	0.6	.	.	.
CC(C)c1[nH]nc2c1C(c1cccc(C(F)(F)F)c1)N(Cc1ccccc1)C2=O (stereo unspecified)	.	1.3	.	.	.
CCOC(=O)CSC1=NC(=O)/C(=C\c2ccc(Cl)cc2)S1	-1.0	5.2*	2.5	-8.4	2.8
SMILES	PKA-R1A act	MsrA inh	MsrA act	PKA-R2B act	MsrA conf
NC1=NC(=O)/C(=C/c2cn(CCC(=O)O)nc2-c2ccc(F)cc2)S1	12.1	5.0*	-6.4	3.4	3.5
O=c1oc2ccccc2c(NCc2ccccc2)c1[N+](=O)[O-]	-1.1	5.8*	-6.0	-0.8	5.0*
CCCCCCCCN1C(=O)[C@@H](CC(=O)NCCCOCCCC)C[C@@]2(C(=O)OC)C1=C[C@H](C1CCCC1)O[C@@H]2C	.	-0.1	.	.	.
Cc1[nH]nc(Nc2ccc(Br)cc2)c1[N+](=O)[O-]	5.2	5.4*	-2.6	-0.7	3.0
COc1ccc2cc3cc(C(=O)NCc4ccccn4)oc3nc2c1	-8.2	8.0*	-4.9	0.3	5.6*
COc1ccc(C(=O)NC2CCN(CC(=O)NC3CCCCC3)CC2)cc1	10.5	0.4	-2.6	-8.0	.
O=C(COc1ccc2cc(-c3ccccc3)c(=O)oc2c1)NCC1CCC(C(=O)O)CC1 (stereo unspecified)	-2.9	1.9	-7.7	2.8	.
NC(=O)c1ccc2nc(NC(=O)c3ccc(N)cc3)sc2c1	.	6.3*	-4.5	.	4.3
NS(=O)(=O)c1ccc2nc(NC(=O)c3ccncc3)sc2c1	-7.0	5.6*	-6.3	-1.6	4.2
CCOC(=O)C(C)(C)CC#CCN(CC#Cc1ccccc1)S(=O)(=O)c1ccc(C)cc1	.	0.1	.	.	.
O=C(O)c1ccc(NC2=C/C(=N/S(=O)(=O)c3ccccc3)c3ccccc3C2=O)cc1	-6.3	65.4*	-1.6	2.1	62.8*
CCN=C1NC(CCc2ccccc2)C(C(=O)OC)=C(C)N1Cc1ccc(C(F)(F)F)cc1 (stereo unspecified)	.	-0.5	.	.	.
CCCNC(=O)CN(Cc1ccco1)S(=O)(=O)c1ccc(OCC)cc1	-9.9	0.8	-1.9	-1.0	.
Cn1c(SCC(=O)Nc2cccc(F)c2)nc2c(c1=O)SCC2	-7.0	1.2	-3.9	-6.3	.
Oc1[nH]c2ccccc2c1C=NCC1CCCO1 (stereo unspecified)	4.7	6.0*	-8.4	-1.1	3.1
COc1ccc(C(C)=O)cc1CN1C(=O)NC2(CCCCC2)C1=O	2.4	-0.8	-5.1	-1.4	.
O=C(NCc1ccccc1)[C@@H]1CCCN1C(=O)[C@H]1CCCN1C(=O)c1cccc2ccccc12	.	-0.4	.	.	.
CCOc1ccc(C2CC(=O)c3c([nH]c(C(=O)OC)c3C)C2)cc1OC (stereo unspecified)	-1.3	-0.9	-4.0	-4.9	.
CC(Nc1c([N+](=O)[O-])c(=O)oc2ccccc12)c1ccccc1 (stereo unspecified)	-7.7	25.2*	-10.6	-9.7	21.3*
Cc1ccc(C2=NS(=O)(=O)N(C)C(C(=O)NCc3cccs3)=C2)cc1	-6.2	3.5	-3.0	14.1	.
CCS(=O)(=O)CCSc1nc2ccccc2o1	7.0	6.1*	-2.0	-0.3	4.3
Cc1ncsc1C(=O)Nc1nc2c(s1)CC(C)CC2 (stereo unspecified)	6.8	6.3*	-11.4	-2.7	1.5
CC(Nc1cc(N2CCOCC2)ccc1[N+](=O)[O-])c1ccccc1 (stereo unspecified)	6.6	29.6*	-0.8	-7.3	20.6*
Cc1ccc(NC(=O)COC(=O)c2ccc([N+](=O)[O-])s2)c(C)c1	-16.5	2.5	5.2	8.2	.
Cc1cnc(NC(=O)CC2CCCC2)s1	-0.1	-0.8	-8.2	0.0	.
NS(=O)(=O)c1ccc2nc(NC(=O)c3ccc(Br)o3)sc2c1	-1.4	4.8*	-3.0	-0.1	5.7*
COC(=O)CSc1nn(-c2ccc(F)cc2)c(=S)s1	6.8	5.2*	-2.2	7.7	2.3
